{"source": "the supplement of paper PMC10646978", "note": "± gives the standard deviation.", "data": [{"tested_on": "RAW-Dual (murine macrophage reporter line)", "test": "IRF reporter (Lucia luciferase) activity fold change vs agonist alone; higher = enhanced IRF activity", "settings": "modulator concentration 10 µM; agonist: LPS 0.1 ug/mL", "procedure,_shortened": "(§1)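 RAW-Dual murine macrophage reporter cells were seeded at 50 000 per well in 384-well plates and pre-incubated 1 hour at 37 °C with compound pin-transferred to 10 μM final. After 1 hour, a PRR agonist was added and cells incubated overnight. Supernatant NF-κB (SEAP, QUANTI-Blue, 620 nm absorbance) and IRF (Lucia luciferase, QUANTI-Luc, luminescence) signals were divided by the mean agonist-only control on the same plate to give fold change. Two replicate plates were averaged, with errors by propagation.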", "values": [{"smiles": "COc1cc(C)n(CCNC(=O)c2ccccc2C(F)(F)F)c(=O)c1", "IRF reporter": "1.34 ± 0.28"}, {"smiles": "Cl.O=C1NCC2(CCN(CCc3ccccc3)CC2)O1", "IRF reporter": "1.54 ± 0.26"}, {"smiles": "CC1=NN(C(=O)OC(C)(C)C)C(O)(c2ccncc2)C1", "note": "(stereo not given)", "IRF reporter": "1.14 ± 0.14"}, {"smiles": "O=c1c(O)c(-c2ccccc2)oc2cc(O)ccc12", "IRF reporter": "0.947 ± 0.12"}, {"smiles": "Cc1ccc(C)n1-c1ccc(C(=O)OCC(=O)c2ccc([N+](=O)[O-])cc2)cc1", "IRF reporter": "1.1 ± 0.064"}, {"smiles": "O=C(Cn1c(=O)oc2ccccc21)N1Cc2cncnc2C1", "IRF reporter": "0.991 ± 0.15"}, {"smiles": "Cc1ccc(C23CC4CC(CC(CN)(C4)C2)C3)cc1.Cl", "IRF reporter": "1.27 ± 0.15"}, {"smiles": "COc1ccc2c(c1)c(CC(=O)O)c(C)n2C(=O)c1ccc(Cl)cc1", "IRF reporter": "1.25 ± 0.14"}, {"smiles": "N#C[C@@H]1CCCN1C(=O)CNC12CC3CC(CC(O)(C3)C1)C2", "IRF reporter": "1.05 ± 0.18"}, {"smiles": "Nc1ncnc2c1ncn2C1OC(CO)C(O)C1O", "note": "(stereo not given)", "IRF reporter": "1.2 ± 0.22"}, {"smiles": "Cc1cn([C@@H]2C[C@@H](O)[C@H](CO)O2)c(=O)[nH]c1=O", "IRF reporter": "0.886 ± 0.04"}, {"smiles": "Cc1cc(OCC(O)Cn2cnc3ccccc32)ccc1Cl", "note": "(stereo not given)", "IRF reporter": "0.9 ± 0.086"}, {"smiles": "O=C1C(Cl)=C(N2CCCCC2)C(=O)N1c1cc(Cl)c(Cl)cc1Cl", "IRF reporter": "1.07 ± 0.1"}, {"smiles": "CS(=O)(=O)N(CC(=O)NCCSCc1cccc(Cl)c1)c1ccc(Cl)cc1", "IRF reporter": "1.07 ± 0.062"}, {"smiles": "O=C(CCCn1nc(-c2ccc(F)cc2)ccc1=O)Nc1cc(Cl)ccc1Cl", "IRF reporter": "1.03 ± 0.076"}, {"smiles": "N#CC(=Cc1cn(Cc2ccccc2Cl)c2ccccc12)c1nn(CCO)c(N)c1C#N", "IRF reporter": "1.18 ± 0.17"}, {"smiles": "O=C(O)CCCNC(=O)c1ccccc1C(=O)O", "IRF reporter": "1.3 ± 0.14"}, {"smiles": "CC(C)OCc1ccc(C(=O)Nc2nnc(C(C)C)s2)o1", "IRF reporter": "1.11 ± 0.068"}, {"smiles": "CC(=O)Oc1cccc2c1C(=O)c1c(OC(C)=O)cc(C(=O)O)cc1C2=O", "IRF reporter": "0.954 ± 0.033"}, {"smiles": "Cc1occc1C(=O)Nc1ccc(F)c(F)c1", "IRF reporter": "1.07 ± 0.081"}]}, {"tested_on": "RAW-Dual (murine macrophage reporter line)", "test": "IRF reporter (Lucia luciferase) activity fold change vs agonist alone; higher = enhanced IRF activity", "settings": "modulator concentration 10 µM; agonist: MPLA […]", "procedure,_shortened": "as §1", "values": [{"smiles": "Oc1ccc(OCc2ccccc2)cc1", "IRF reporter": "1.42 ± 0.17"}, {"smiles": "O=C(NCC(O)Cc1ccccc1)Nc1ccc(F)cc1", "note": "(stereo not given)", "IRF reporter": "1.36 ± 0.37"}, {"smiles": "CCC(=O)CC(O)(c1ccccc1)C(F)(F)F", "note": "(stereo not given)", "IRF reporter": "1.01 ± 0.11"}, {"smiles": "COc1ccc(C(C)=NNC(=O)Nc2ccccc2)c(OC)c1", "IRF reporter": "1.4 ± 0.27"}, {"smiles": "NS(=O)(=O)c1ccc(F)cc1", "IRF reporter": "1.23 ± 0.17"}, {"smiles": "Cc1ncsc1C(=O)NC1CCC(F)(F)CC1", "IRF reporter": "1 ± 0.1"}, {"smiles": "Cn1c2c(c3ccccc31)CCCC2NC=O", "note": "(stereo not given)", "IRF reporter": "1.44 ± 0.14"}, {"smiles": "O=C(NN=Cc1cccc(Cl)c1Cl)c1cc(O)cc(O)c1", "IRF reporter": "1.3 ± 0.22"}, {"smiles": "Cc1ccc(OCCOc2ncnc3ccccc23)c(Cl)c1", "IRF reporter": "0.875 ± 0.18"}, {"smiles": "Cc1ccsc1C(=CCCN1CCC[C@@H](C(=O)O)C1)c1sccc1C", "IRF reporter": "0.732 ± 0.082"}, {"smiles": "CNC(=O)[C@H](Cc1c[nH]c2ccccc12)NC(=O)[C@@H](CC(=O)NO)CC(C)C", "IRF reporter": "1.12 ± 0.12"}, {"smiles": "Clc1cccc(Nc2nc(-c3ccccn3)cs2)c1", "IRF reporter": "0.658 ± 0.23"}, {"smiles": "CN1CCN(CC(O)Cn2c3ccccc3c3ccccc32)CC1.O=C(O)C(=O)O", "note": "(stereo not given)", "IRF reporter": "1.45 ± 0.23"}, {"smiles": "CCOC(=O)c1c(N2C(=O)C3C4C=CC(O4)C3C2=O)sc2c1CCCC2", "note": "(stereo not given)", "IRF reporter": "0.967 ± 0.18"}, {"smiles": "Cc1cc(OC2CN(C(=O)Cc3c[nH]c4ccccc34)C2)cc(=O)n1C1CC1", "IRF reporter": "1.23 ± 0.12"}, {"smiles": "O=C(CSC1CCCCC1)Nc1ccc(Br)cc1", "IRF reporter": "1.12 ± 0.14"}, {"smiles": "CN(C)C/C=C/C(=O)Nc1cc2c(Nc3ccc(F)c(Cl)c3)ncnc2cc1O[C@H]1CCOC1", "IRF reporter": "0.0463 ± 0.0039"}, {"smiles": "O=S(=O)(NCCn1ccn2nccc12)c1ccccc1Br", "IRF reporter": "1.23 ± 0.34"}, {"smiles": "CN(C)c1ccc(C=C(C#N)c2nc(-c3cc4ccccc4oc3=O)cs2)cc1", "IRF reporter": "1.15 ± 0.24"}, {"smiles": "N[C@@H](CC(=O)N1CCn2c(nnc2C(F)(F)F)C1)Cc1cc(F)c(F)cc1F", "IRF reporter": "1.1 ± 0.16"}, {"smiles": "COc1cc(C)n(CCNC(=O)c2ccccc2C(F)(F)F)c(=O)c1", "IRF reporter": "1.51 ± 0.4"}, {"smiles": "Cl.O=C1NCC2(CCN(CCc3ccccc3)CC2)O1", "IRF reporter": "1.78 ± 0.51"}, {"smiles": "CC1=NN(C(=O)OC(C)(C)C)C(O)(c2ccncc2)C1", "note": "(stereo not given)", "IRF reporter": "1.22 ± 0.2"}, {"smiles": "O=c1c(O)c(-c2ccccc2)oc2cc(O)ccc12", "IRF reporter": "0.789 ± 0.077"}, {"smiles": "Cc1ccc(C)n1-c1ccc(C(=O)OCC(=O)c2ccc([N+](=O)[O-])cc2)cc1", "IRF reporter": "1.01 ± 0.14"}, {"smiles": "O=C(Cn1c(=O)oc2ccccc21)N1Cc2cncnc2C1", "IRF reporter": "0.991 ± 0.12"}, {"smiles": "Cc1ccc(C23CC4CC(CC(CN)(C4)C2)C3)cc1.Cl", "IRF reporter": "1.29 ± 0.13"}, {"smiles": "COc1ccc2c(c1)c(CC(=O)O)c(C)n2C(=O)c1ccc(Cl)cc1", "IRF reporter": "1.29 ± 0.1"}, {"smiles": "N#C[C@@H]1CCCN1C(=O)CNC12CC3CC(CC(O)(C3)C1)C2", "IRF reporter": "1.11 ± 0.21"}, {"smiles": "Nc1ncnc2c1ncn2C1OC(CO)C(O)C1O", "note": "(stereo not given)", "IRF reporter": "1.23 ± 0.27"}, {"smiles": "Cc1cn([C@@H]2C[C@@H](O)[C@H](CO)O2)c(=O)[nH]c1=O", "IRF reporter": "0.82 ± 0.15"}, {"smiles": "Cc1cc(OCC(O)Cn2cnc3ccccc32)ccc1Cl", "note": "(stereo not given)", "IRF reporter": "0.685 ± 0.12"}, {"smiles": "O=C1C(Cl)=C(N2CCCCC2)C(=O)N1c1cc(Cl)c(Cl)cc1Cl", "IRF reporter": "1.01 ± 0.15"}, {"smiles": "CS(=O)(=O)N(CC(=O)NCCSCc1cccc(Cl)c1)c1ccc(Cl)cc1", "IRF reporter": "0.902 ± 0.081"}, {"smiles": "O=C(CCCn1nc(-c2ccc(F)cc2)ccc1=O)Nc1cc(Cl)ccc1Cl", "IRF reporter": "1.11 ± 0.18"}, {"smiles": "N#CC(=Cc1cn(Cc2ccccc2Cl)c2ccccc12)c1nn(CCO)c(N)c1C#N", "IRF reporter": "0.936 ± 0.058"}, {"smiles": "O=C(O)CCCNC(=O)c1ccccc1C(=O)O", "IRF reporter": "1.41 ± 0.21"}, {"smiles": "CC(C)OCc1ccc(C(=O)Nc2nnc(C(C)C)s2)o1", "IRF reporter": "1.05 ± 0.08"}, {"smiles": "CC(=O)Oc1cccc2c1C(=O)c1c(OC(C)=O)cc(C(=O)O)cc1C2=O", "IRF reporter": "0.939 ± 0.12"}, {"smiles": "Cc1occc1C(=O)Nc1ccc(F)c(F)c1", "IRF reporter": "1.46 ± 0.14"}]}]}
